Assay results: PubChem BioAssay AID1159580 (chemical genetic matrix, 2015)
About 2,000 (36%) of roughly 5,500 compounds were called active. Roughly 18% stayed inconclusive and do not appear here. No stated cut-off is given here; in the data, active means normalized growth mostly below about 0.91 (no sharp cut-off); inconclusive means no clear call, values can overlap the other calls; inactive means mostly above about 0.92. The list shows a part of the results.

Experiment: chemical genetic growth profiling, strain panel (AID 1159580);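 further: tested at 20 µM; growth read once vehicle control cultures reached saturation at 30 °C; 1 = growth at the plate median or of vehicle wells; lower values mean less growth of the strain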
Details: growth OD

Measured: normalized growth

COP(=O)(OC)OC=C(Cl)Cl
inactive: S. cerevisiae deletion strains, locus YJR075W, strain HOC1, hits give low values 0.962 | S. cerevisiae deletion strains, locus YKL009W, strain mrt4, hits give low values 0.951 | S. cerevisiae deletion strains, locus YKL068W, hits give low values 0.986 | S. cerevisiae deletion strains, locus YKL085W, strain MDH1 (second series), hits give low values 0.981 | S. cerevisiae deletion strains, locus YKL085W, strain MDH1, hits give low values 0.981 | S. cerevisiae deletion strains, locus YKL160W, strain elf1, hits give low values 0.999 | S. cerevisiae deletion strains, locus YKL190W, strain CNB1, hits give low values 0.994 | S. cerevisiae deletion strains, locus YKR001C, strain vps1, hits give low values 0.992 | S. cerevisiae deletion strains, locus YKR026C, strain gcn3, hits give low values 1.01 | S. cerevisiae deletion strains, locus YKR091W, strain srl3, hits give low values 0.997 | S. cerevisiae deletion strains, locus YLL001W, strain dnm1, hits give low values 1.01 | S. cerevisiae deletion strains, locus YLL026W, hits give low values 0.997 | S. cerevisiae deletion strains, locus YLL041C, strain sdh2, hits give low values 1 | S. cerevisiae deletion strains, locus YLR027C, strain aat2, hits give low values 1 | S. cerevisiae deletion strains, locus YLR039C, strain RIC1, hits give low values 0.979 | S. cerevisiae deletion strains, locus YLR058C, strain SHM2, hits give low values 0.983 | S. cerevisiae deletion strains, locus YLR102C, strain apc9, hits give low values 0.977 | S. cerevisiae deletion strains, locus YLR113W, strain HOG1, hits give low values 1.02 | S. cerevisiae deletion strains, locus YLR221C, strain rsa3, hits give low values 0.999 | S. cerevisiae deletion strains, locus YLR258W, strain gsy2, hits give low values 0.999 | S. cerevisiae deletion strains, locus YLR262C, strain YPT6 (second series), hits give low values 1.01 | S. cerevisiae deletion strains, locus YLR262C, strain YPT6, hits give low values 0.97 | S. cerevisiae deletion strains, locus YLR268W, strain sec22, hits give low values 0.996 | S. cerevisiae deletion strains, locus YLR320W, strain mms22, hits give low values 1.01 | S. cerevisiae deletion strains, locus YLR330W, strain CHS5, hits give low values 0.996 | S. cerevisiae deletion strains, locus YLR342W, strain FKS1 (second series), hits give low values 0.971 | S. cerevisiae deletion strains, locus YLR342W, strain FKS1, hits give low values 0.983 | S. cerevisiae deletion strains, locus YLR357W, strain rsc2, hits give low values 1.07 | S. cerevisiae deletion strains, locus YLR370C, strain arc18, hits give low values 0.999 | S. cerevisiae deletion strains, locus YLR371W, strain rom2, hits give low values 0.989 | S. cerevisiae deletion strains, locus YLR384C, strain iki3, hits give low values 0.998 | S. cerevisiae deletion strains, locus YLR418C, strain cdc73, hits give low values 1.01 | S. cerevisiae deletion strains, locus YML016C, strain PPZ1, hits give low values 0.986 | S. cerevisiae deletion strains, locus YML032C, strain rad52, hits give low values 0.978 | S. cerevisiae deletion strains, locus YML120C, strain ndi1, hits give low values 0.981 | S. cerevisiae deletion strains, locus YML124C, strain tub3, hits give low values 0.992 | S. cerevisiae deletion strains, locus YMR058W, strain fet3, hits give low values 0.994 | S. cerevisiae deletion strains, locus YMR078C, strain ctf18, hits give low values 0.992 | S. cerevisiae deletion strains, locus YMR125W, strain sto1, hits give low values 0.982 | S. cerevisiae deletion strains, locus YMR129W, hits give low values 0.992 | S. cerevisiae deletion strains, locus YMR205C, strain PFK2, hits give low values 0.991 | S. cerevisiae deletion strains, locus YMR223W, strain ubp8, hits give low values 0.985 | S. cerevisiae deletion strains, locus YMR231W, strain pep5, hits give low values 1.01 | S. cerevisiae deletion strains, locus YMR263W, strain SAP30, hits give low values 0.976 | S. cerevisiae deletion strains, locus YMR307W, strain GAS1, hits give low values 1.1 | S. cerevisiae deletion strains, locus YNL067W, strain RPL9B, hits give low values 0.963 | S. cerevisiae deletion strains, locus YNL071W, strain lat1, hits give low values 1.01 | S. cerevisiae deletion strains, locus YNL128W, strain TEP1, hits give low values 0.956 | S. cerevisiae deletion strains, locus YNL153C, strain GIM3, hits give low values 0.986 | S. cerevisiae deletion strains, locus YNL183C, strain NPR1, hits give low values 0.998 | S. cerevisiae deletion strains, locus YNL209W, strain ssb2, hits give low values 0.998 | S. cerevisiae deletion strains, locus YNL233W, strain BNI4, hits give low values 0.977 | S. cerevisiae deletion strains, locus YNL248C, strain rpa49, hits give low values 0.994 | S. cerevisiae deletion strains, locus YNL250W, strain rad50, hits give low values 0.988 | S. cerevisiae deletion strains, locus YNL271C, strain bni1, hits give low values 0.98 | S. cerevisiae deletion strains, locus YNL298W, strain CLA4, hits give low values 1 | S. cerevisiae deletion strains, locus YNL307C, strain MCK1, hits give low values 1 | S. cerevisiae deletion strains, locus YNL322C, strain KRE1 (second series), hits give low values 1.02 | S. cerevisiae deletion strains, locus YNL322C, strain KRE1, hits give low values 0.985 | S. cerevisiae deletion strains, locus YNR049C, strain mso1, hits give low values 0.982 | S. cerevisiae deletion strains, locus YNR052C, strain pop2, hits give low values 0.991 | S. cerevisiae deletion strains, locus YOL006C, strain TOP1, hits give low values 1.01 | S. cerevisiae deletion strains, locus YOL012C, strain htz1 1.06 | S. cerevisiae deletion strains, locus YOL147C, strain pex11, hits give low values 1 | S. cerevisiae deletion strains, locus YOR001W, strain rrp6, hits give low values 0.996 | S. cerevisiae deletion strains, locus YOR061W, strain CKA2, hits give low values 0.96 | S. cerevisiae deletion strains, locus YOR069W, strain VPS5, hits give low values 0.98 | S. cerevisiae deletion strains, locus YOR070C, strain gyp1, hits give low values 0.99 | S. cerevisiae deletion strains, locus YOR080W, strain dia2, hits give low values 0.987 | S. cerevisiae deletion strains, locus YOR083W, strain WHI5, hits give low values 0.987 | S. cerevisiae deletion strains, locus YOR106W, strain vam3, hits give low values 0.983 | S. cerevisiae deletion strains, locus YOR136W, strain idh2, hits give low values 0.986 | S. cerevisiae deletion strains, locus YOR144C, strain elg1, hits give low values 0.984 | S. cerevisiae deletion strains, locus YOR184W, strain ser1, hits give low values 0.998 | S. cerevisiae deletion strains, locus YOR231W, strain MKK1, hits give low values 1.05 | S. cerevisiae deletion strains, locus YOR265W, strain rbl2, hits give low values 0.988 | S. cerevisiae deletion strains, locus YOR270C, strain vph1, hits give low values 0.976 | S. cerevisiae deletion strains, locus YOR290C, strain snf2, hits give low values 0.997 | S. cerevisiae deletion strains, locus YOR316C, strain cot1, hits give low values 0.971 | S. cerevisiae deletion strains, locus YPL051W, strain arl3, hits give low values 0.998 | S. cerevisiae deletion strains, locus YPL055C, strain LGE1, hits give low values 0.998 | S. cerevisiae deletion strains, locus YPL078C, strain atp4, hits give low values 0.99 | S. cerevisiae deletion strains, locus YPL106C, strain sse1, hits give low values 0.992 | S. cerevisiae deletion strains, locus YPL240C, strain hsp82, hits give low values 1 | S. cerevisiae deletion strains, locus YPL241C, strain CIN2, hits give low values 0.98 | S. cerevisiae deletion strains, locus YPL256C, strain CLN2, hits give low values 1.05 | S. cerevisiae deletion strains, locus YPR119W, strain clb2, hits give low values 0.997 | S. cerevisiae deletion strains, locus YPR141C, strain kar3, hits give low values 0.972 | S. cerevisiae deletion strains, locus YPR163C, strain tif3, hits give low values 0.995 | S. cerevisiae deletion strains, locus YPR167C, strain met16, hits give low values 0.976 | S. cerevisiae deletion strains, strain wtn01, hits give low values 0.995 | S. cerevisiae strains, strain wild type, hits give low values 0.997
